Giardia FBPA inh-1: blocks Giardia fructose-bisphosphate aldolase activity. purified Giardia FBPA. Potency, µM (series often up to 59.6 µM), for inactives: at the highest dose activity, negative = inhibition, usual class: inhibitors. hit rate 0.71% among 290,000. A8B2U2; note: potency is the fitted concentration of half-maximal effect; % is set by controls: 0 for no effect and ±100 for the full control effect; nearly all actives have a fitted effect of over 55% in size
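Giardia FBPA (40 nM reagent) was preincubated 10 min at RT with compound (up to 57.5 uM final), then substrate plus GAPDH/TPI/NAD/arsenate coupling system with diaphorase/resazurin was added; resorufin fluorescence (525/598 nm) was read after 20 min.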
Shiga inhibitor: blocks Shiga toxin action in Vero cells. Vero cells, Shiga toxin protein synthesis inhibition reporter. inhibition, % at 38.7 µM. hit rate 9.2% among 290,000; in the data active = inhibition mostly above about 28%, no sharp cut-off; inactive = mostly below about 43%; note: 0% is about no effect
Tb PYK inh: blocks Trypanosoma brucei pyruvate kinase; Q57TT1; TbPYK enzyme, Kinase-Glo Plus ATP luminescence, 45 min; Potency, µM (doses to about 76.8 µM), inactives show at the top dose activity, negative = inhibition, usual class: inhibitors; hit rate 0.12% among 410,000; AID 624173; note: potency is the fitted concentration of half-maximal effect; % is set by controls: 0 for no effect and ±100 for the full control effect; nearly all actives have a fitted effect of over 50% in size
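Screened from lowest to highest concentration, compounds were pinned into TbPYK/substrate mixtures, and ADP (130 uM final) was added. Plates sat at room temperature for 45 min prior to Kinase-Glo Plus detection by luminescence.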
RE007 growth inh: less growth of the S. pombe RE007 Vpr strain; AID 651644; S. pombe RE007 Vpr strain, BacTiter-Glo ATP luminescence, 24 h; hit rate 0.21% among 360,000; Potency, µM (titrated, usually from 92.2 µM), for inactives: at the top dose activity change, negative = less growth, actives largely listed as inhibitors; active = well fitted falling curve with a large enough effect; inconclusive = small, poorly fitted or top-dose-only effect; inactive = no such curve, though single readings can be large or run the other way; note: potency is the fitted concentration of half-maximal effect; % is set by controls: 0 for no effect and ±100 for the full control effect; nearly all actives have a fitted effect of over 50% in size
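Fission yeast RE007 carrying one integrated HIV-1 vpr copy, seeded at OD 0.01 in PMG+AL medium with 23 nL pinned compound. Grown 24 h at 30 degrees; viability read by BacTiter-Glo luminescence after 5 min.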
CHX counter: affects cycloheximide protein synthesis inhibition readout, counter-screen; cell reporter, cycloheximide protein synthesis inhibition counterscreen; max response, %; hit rate 12% among 300,000; in the data active = max response mostly above about 13%, no sharp cut-off; inactive = mostly below about 14%; note: read at 38.3 µM for the half of the compounds with a filed dose; 0% is about no effect
LmPK inhibitor: blocks Leishmania mexicana pyruvate kinase activity; purified LmPK, Kinase-Glo ATP luminescence, 1 h; Potency, µM (titrated, usually from 57.5 µM), without a hit: at the top dose activity change, negative = inhibition, most hits filed as inhibitors; hit rate 0.37% among 290,000; Q27686; note: potency is the fitted concentration of half-maximal effect; % is set by controls: 0 for no effect and ±100 for the full control effect
Target sequence (Q27686 whole entry, looked up): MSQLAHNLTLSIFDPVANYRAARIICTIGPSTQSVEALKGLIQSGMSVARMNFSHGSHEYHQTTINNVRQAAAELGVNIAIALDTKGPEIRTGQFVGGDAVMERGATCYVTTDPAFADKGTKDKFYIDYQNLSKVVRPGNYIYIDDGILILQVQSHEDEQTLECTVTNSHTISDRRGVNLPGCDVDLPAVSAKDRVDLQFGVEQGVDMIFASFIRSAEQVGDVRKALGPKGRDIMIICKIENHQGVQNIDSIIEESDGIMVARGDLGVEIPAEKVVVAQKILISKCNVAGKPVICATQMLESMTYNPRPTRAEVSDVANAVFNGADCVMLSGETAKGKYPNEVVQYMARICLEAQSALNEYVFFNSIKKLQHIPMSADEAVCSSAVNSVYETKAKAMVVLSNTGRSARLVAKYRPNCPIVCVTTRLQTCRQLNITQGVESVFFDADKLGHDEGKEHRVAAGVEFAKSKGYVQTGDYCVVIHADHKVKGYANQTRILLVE
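Kinase-Glo luminescence read after 1 h RT reaction of 0.1 nM LmPK with 0.5 mM PEP and 0.1 mM ADP. Activity scaled between uninhibited and enzyme-free controls.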
Giardia growth: inhibitors of Giardia lamblia growth | Potency, µM (titrated, usually from 57.5 µM), inactives show at the top dose activity change, negative = inhibition, most hits filed as inhibitors | Giardia lamblia trophozoite growth inhibition | hit rate 5% among 1,500 | shares compounds with Giardia FBPA inh-1;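 note: potency is the fitted concentration of half-maximal effect; trophozoites exposed to compound for 48 h at 37 °C; % is set by controls: 0 for no effect and ±100 for the full control effect; nearly all actives have a fitted effect of over 70% in size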
Mammal cell tox: toxic to mammalian cells in Giardia aldolase counter-screen | mammalian cell viability counter-screen, qHTS | Potency, µM (top dose mostly 57.5 µM), for inactives: top-dose viability change, negative = toxicity, hits mostly inhibitors | hit rate 4% among 1,500 | AID 2786 | shares compounds with Giardia FBPA inh-1;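 note: Chinese hamster ovary cells used as mammalian cytotoxicity surrogate; viability measured as cellular ATP by luminescence; potency is the fitted concentration of half-maximal effect; compound exposure lasted 48 h before reading; % is set by controls: 0 for no effect and ±100 for the full control effect; nearly all actives have a fitted effect of over 60% in size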
Giardia FBPA inh-2: confirmation of Giardia fructose-bisphosphate aldolase inhibitors; shares compounds with Giardia FBPA inh-1; purified Giardia aldolase enzyme activity, qHTS; Potency, µM (doses to about 57.5 µM), for inactives: at the top dose activity change, negative = inhibition, hits mostly inhibitors; hit rate 5% among 1,500; AID 2787; note: potency is the fitted concentration of half-maximal effect; % is set by controls: 0 for no effect and ±100 for the full control effect; nearly all actives have a fitted effect of over 45% in size
Rabbit aldolase: blocks rabbit muscle aldolase in Giardia aldolase selectivity test. hit rate 4% among 1,500. Rabbit muscle FBPA enzyme inhibition, selectivity counter-screen. shares compounds with Giardia FBPA inh-1. Potency, µM (highest dose often 57.5 µM), for the others: at the highest dose activity, negative = inhibition, hits mostly inhibitors. AID 2794; note: potency is the fitted concentration of half-maximal effect; % is set by controls: 0 for no effect and ±100 for the full control effect; nearly all actives have a fitted effect of over 60% in size
Target sequence (P00883 whole entry, looked up): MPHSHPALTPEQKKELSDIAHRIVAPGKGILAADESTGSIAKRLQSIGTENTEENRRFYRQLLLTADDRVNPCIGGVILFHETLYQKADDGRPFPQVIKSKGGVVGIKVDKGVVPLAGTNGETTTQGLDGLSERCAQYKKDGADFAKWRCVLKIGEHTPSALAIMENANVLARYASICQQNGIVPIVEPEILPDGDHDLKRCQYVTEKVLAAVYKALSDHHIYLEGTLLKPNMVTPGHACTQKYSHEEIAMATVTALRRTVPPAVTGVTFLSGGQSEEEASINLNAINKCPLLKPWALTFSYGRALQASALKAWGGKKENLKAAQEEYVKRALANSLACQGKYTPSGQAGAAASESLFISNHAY
GAPDH coupling: counter-screen for Giardia aldolase inhibitors: GAPDH coupling enzyme; shares compounds with Giardia FBPA inh-1; GAPDH coupling enzyme counterscreen, biochemical, qHTS; Potency, µM (top dose mostly 57.5 µM), for inactives: at the top dose activity change, negative = inhibition, most hits filed as inhibitors; hit rate 6% among 1,500; AID 2795; note: potency is the fitted concentration of half-maximal effect; % is set by controls: 0 for no effect and ±100 for the full control effect; nearly all actives have a fitted effect of over 55% in size
* hit, by the source's call; i = inactive; ? = inconclusive; / = not tested or not shown; [ ] = remark or other dose. Shown is part of a subset that was picked to be rich in hits. Unless noted, calls come from the whole dose curve; as a rule, active = well fitted curve in the direction sought with a large enough effect; inconclusive = small, poorly fitted or top-dose-only effect, or another doubt; inactive = no such curve, though single readings can be large; an effect the other way counts as inactive or inconclusive.

SMILES	Giardia FBPA inh-1	Shiga inhibitor	Tb PYK inh	RE007 growth inh	CHX counter	LmPK inhibitor	Giardia growth	Mammal cell tox	Giardia FBPA inh-2	Rabbit aldolase	GAPDH coupling
CCOc1ccc(OCCC(=O)OCC(=O)NC2CCCC2)cc1	/	/	0.0%	-9.6%	/	/	/	/	/	/	/
Cc1ccnc(NC(=O)c2ccc3c(c2)C(=O)N(CC(C)C)C3=O)c1	/	-11.4	-3.2%	-10.6%	-1.8	-5.4%	/	/	/	/	/
O=C1OC2C[C@H]1[C@@H]1C(=O)N(Cc3ccccc3)CCC1C2I (some centres not stated)	-1.6%	i	/	/	1.3	/	/	/	/	/	/
Cc1nc2ccc(C(=O)NCCc3c[nH]c4ccccc34)cn2c1N(C)C(=O)CCc1ccccc1	/	/	0.8%	-14.8%	/	/	/	/	/	/	/
COc1cc(C(=O)O/N=C2\C=CC(=O)C=C2C)cc(OC)c1OC	3.97µM*	-5.6	-17.9%	-15.2%	-1.8	-3.0%	-13.3%[38.3 µM]	?	28.2µM*	31.6µM*	31.6µM*
N=C1/C(=C/c2coc3ccccc3c2=O)C(=O)N=C2SC(c3ccco3)=NN12	15.8µM*	-3.1	-5.5%	10µM*	6.8	6.9%	-14.1%	3.5%	-2.1%	6.2%	10.9%
O=C(COC(=O)/C=C/c1ccccc1Cl)Nc1cccnc1Cl	/	/	8.5%	12.8%	/	/	/	/	/	/	/
Cc1cc(C)nc(N/N=C/c2ccc(Cl)cc2)n1	11.2µM*	32.1	-4.3%	-17.3%	12.5*	6.4%	-23.1%	5.4%	3.3%	2.3%	-4.7%
O=C1C=C(NCc2ccccc2)CCC1	3.0%	5.7	8.5%	-5.5%	-0.7	-1.9%	/	/	/	/	/
Cc1oc(-c2ccc(C(=O)Nc3ccc(F)cc3F)cc2)nc1COc1ccccc1	/	/	3.2%[15.4 µM]	/	/	/	/	/	/	/	/
CCNCCNC(=O)c1c(O)c2c([nH]c1=O)CCCC2	11.1%	-14.2	4.7%	-8.2%	0.8	-5.3%	/	/	/	/	/
Cc1cc(Cl)c2oc(C(=O)N3CCN(c4cnccn4)CC3)c(C)c2c1	/	/	-1.0%	4.3%	/	/	/	/	/	/	/
Clc1ccc(-c2nc(-c3ccncc3)no2)c(Cl)c1	/	/	-0.5%	-1.1%	/	/	/	/	/	/	/
Cc1ccc(C(=O)N2c3nc(-c4ccco4)nn3C3(CCCCC3)[C@@H]3CCCC[C@@H]32)cc1	/	/	3.4%	/	/	/	/	/	/	/	/
O=C(N/N=C/c1ccccn1)c1ccc2nc[nH]c2c1	15.8µM*	-4.6	-3.3%	-11.1%	-2.2	-0.4%	8.0%[10.4 µM]	4.7%	5.4%	4.0%	-8.4%
CC(=O)c1ccc(Nc2c3ccccc3cc3occc23)cc1	-1.3%	-6.3	/	/	8.6	/	/	/	/	/	/
Cc1nc(NC(=O)CN2CCCCC2)sc1C(=O)N(C)C	3.16µM*	15.2	1.4%	2.8%	-0.4	-5.4%	-6.9%[38.3 µM]	4.1%	-9.3%	7.6%	-4.8%
Cc1ccc(C(=O)N/N=C\c2ccccn2)cn1	7.92µM*	62.5*	1.7%	20.8%	40.1*	-0.9%	-10.5%[38.3 µM]	-7.8%	5.8%	4.1%	-8.1%
O=C(O)C1CCc2sc3[nH]c(=S)n(-c4ccccc4)c(=O)c3c21 (configuration not stated)	19.9µM*	-6.4	?	-1.3%	-2.1	-8.0%	-5.9%[10.4 µM]	2.8%	-5.9%	5.4%	5.7%
O=C(N/N=C/c1ccccn1)c1cc([N+](=O)[O-])cc([N+](=O)[O-])c1	9.98µM*	-4.8	-10.9%	-11.2%	8.1	0.4%	25.1µM*	?	0.8%	-7.6%	-6.0%
COc1ccccc1N1CCN(CC(=O)Nc2nc(C)c(C(=O)N(C)C)s2)CC1	11.2µM*	1.8	-0.6%	2.3%	-2.6	0.6%	9.5%	4.1%	-2.7%	13.6%	-16.4%
O=C(O)CC(Cn1[nH]nnc1=S)c1ccccc1 (configuration not stated)	15.8µM*	16.0	?	11.8%	-4.7	3.9%	66.0%	-9.4%	-11.6%	3.7%	7.3%
O=C(CCCn1c(=S)[nH]c2ccsc2c1=O)NCc1ccco1	15.8µM*	-6.1	-26.2%	9.7%	-0.9	-16.3%	-3.4%	-3.1%	-1.1%	2.2%	11.8%
NCCNc1cccc2ccccc12	/	/	1.0%	/	/	/	/	/	/	/	/
O=C(N/N=C/C=C/c1cccc([N+](=O)[O-])c1)c1ccncc1	15.8µM*	45.5	2.2%	6.5%	5.5	1.9%	28.2µM*	-4.5%	3.4%	-4.1%	4.7%
SMILES	Giardia FBPA inh-1	Shiga inhibitor	Tb PYK inh	RE007 growth inh	CHX counter	LmPK inhibitor	Giardia growth	Mammal cell tox	Giardia FBPA inh-2	Rabbit aldolase	GAPDH coupling
COc1cc(CC(=O)Nc2ccc3nc(C)sc3c2)cc(OC)c1OC	1.8%	-3.0	-5.2%	4.4%	8.5	-0.4%	/	/	/	/	/
O=C(NC(=S)Nc1ccccn1)c1cccc([N+](=O)[O-])c1	15.8µM*	76.0*	-0.2%	-15.8%	42.7*	1.5%	?	-7.3%	4.7%	6.2%	13.4%
O=[N+]([O-])c1ccccc1/C=N/n1c(C(F)(F)F)n[nH]c1=S	17.7µM*	9.5	?	?	3.8	4.8%	-2.2%[10.4 µM]	4.4%	?	?	?
COc1ccc(OC)c(NC2=C(c3ccccc3)C(=O)c3ccccc32)c1	/	/	-6.6%	/	/	/	/	/	/	/	/
O=C(Nc1ccc2c(c1)OCO2)c1cc(-c2ccc(Cl)cc2)on1	/	/	0.6%	/	/	/	/	/	/	/	/
COc1cc(/C=N/Nc2nc(C)cc(C)n2)cc(OC)c1OC	15.8µM*	21.6	2.8%	2.9%	4.1	-2.4%	6.5%	1.6%	2.3%	-0.1%	9.8%
CC1(C)C(=O)NC2=C1C(=O)C(=O)c1ccccc12	0.158µM*	-17.2	/	/	-17.5	/	15.8µM*	20µM*	1.12µM*	0.891µM*	1.26µM*

Assay outcomes as filed in PubChem.
